From PubChem
Shown are actives, neighbours in structure and some others; about 3.6% of the full set was active somewhere.
LDHA inh: inhibitors of human lactate dehydrogenase A. 480,000 tested, 0.15% active. activity change, % (values are at about 110 or 230 µM). purified LDHA, NADH/diaphorase-resazurin fluorescence; active compounds read low. P00338; in the data active = activity change below about -30%
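Human LDH5 at 2 nM final in Tris HCl pH 7.4 with 0.06 mM NADH and 0.2 mM pyruvate, reacted 5 minutes at room temperature. Remaining NADH coupled via diaphorase/resazurin; resorufin fluorescence read at 0 and 20 minutes, normalized to enzyme-free and DMSO wells.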
D1 PAM: human D1 dopamine receptor positive modulation | P21728 | HEK293 TREx D1 cells, calcium flux, dopamine EC20 potentiation | potentiation, % at 10 µM | 360,000 tested, 0.036% active; in the data active = potentiation above about 30%
TRHR agonist: activates the human TRH receptor. TRHR cells, calcium flux fluo-8, FDSS agonist mode. activation, % at 2 µM. AID 493084. P34981. 360,000 tested, 0.18% active
Target sequence (P34981 whole entry, looked up): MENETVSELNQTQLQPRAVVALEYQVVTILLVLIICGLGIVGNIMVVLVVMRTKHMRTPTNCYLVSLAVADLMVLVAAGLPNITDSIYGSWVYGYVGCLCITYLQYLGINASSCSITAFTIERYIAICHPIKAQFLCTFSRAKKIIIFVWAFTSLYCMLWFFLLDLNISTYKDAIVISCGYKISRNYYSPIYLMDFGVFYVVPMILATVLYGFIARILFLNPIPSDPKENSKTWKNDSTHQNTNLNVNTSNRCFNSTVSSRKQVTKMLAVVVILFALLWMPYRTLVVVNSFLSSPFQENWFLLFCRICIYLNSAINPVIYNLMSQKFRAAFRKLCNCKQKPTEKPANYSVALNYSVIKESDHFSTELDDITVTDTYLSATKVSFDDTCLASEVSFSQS
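In this calcium-flux screen, cells bearing human TRHR are dye-loaded with fluo-8, baselined for 10 cycles, then exposed to library compounds; positive kinetic calcium responses during the agonist phase mark hits, with TRH as control.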
D1 agonist: agonists of human D1 dopamine receptor. AID 504660. HEK293 T-REx D1 cells, calcium flux, agonist mode. 360,000 tested, 1% active. activation, % at 2 µM. P21728
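Inducible HEK293 T-REx D1 cells, force-coupled to calcium signalling, were plated at 4000 cells/well with tetracycline and held overnight at 30 C. After no-wash calcium dye loading, compound-evoked calcium rise over 180 s flagged agonists.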
TRHR enhancer: TRH receptor (human) allosteric enhancement | P34981 | TRHR cells, fluo-8 calcium fluorescence, EC20 TRH enhancement | enhancement, % at 2 µM | 360,000 tested, 0.66% active; in the data active = enhancement above about 30%
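Enhancer read-out: after compound pinning and an initial kinetic agonist-mode read, an EC20 of TRH (10 nM final) was injected and fluo-8 calcium signal (Ex 480/Em 530) followed at 1 s/cycle for 100 cycles in TRHR-expressing cells.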
D1 antag: antagonists of human D1 dopamine receptor; P21728; HEK293 TREx D1 cells, calcium flux, dopamine EC80; active compounds read low; activity change, negative = inhibition, % at 10 µM; 360,000 tested, 3.2% active; in the data active = activity change below about -30%
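Calcium flux readout: force-coupled, inducible Hek293 Trex D1 line, cells induced overnight at 30 C with tetracycline, dye-loaded 30–90 min at RT. Antagonism scored against EC80 dopamine challenge given 180 s after compound.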
Hits are given with their value; – = inactive; · = no result given; ! = not confirmed by another sample. Rule as the data show it, unless noted: active = activation above about 30%; inactive = the rest.

SMILES | LDHA inh | D1 PAM | TRHR agonist | D1 agonist | TRHR enhancer | D1 antag
CC(Sc1nnc(-c2c[nH]c3ccccc23)o1)C(=O)N1CCNC1=O (stereo unspecified) | – | · | · | · | · | ·
CCOC(=O)c1c(NC(=O)COC)sc(C)c1C | – | – | – | – | – | –
C/C(=N\NC(=O)CSCc1ccc([N+](=O)[O-])cc1)c1ccccc1O | – | – | – | – | – | -87
Cc1ccc(NC(=S)Nc2ccc(OC(F)F)c(Cl)c2)cc1Cl | – | – | – | – | – | –
Cc1ccc2nc(C)c(C(=O)N3CCN(C(=O)c4ccccc4)CC3)cc2c1 | – | · | · | · | · | ·
CN(C)c1ccc(C2C=C(c3ccc(Cl)cc3OC(F)F)Nc3ncnn32)cc1 (stereo unspecified) | – | – | – | 41 | – | –
CC(C)C[C@@H](CN(C)N=O)N(C[C@H](Cc1ccccc1)N(CCc1ccccc1)N=O)N=O | – | – | – | – | – | –
COc1ccc(/C=N/OCc2ccc(F)cc2Cl)cc1OCc1ccccc1 | – | · | · | · | · | ·
CC(OC(=O)c1cnc(Cl)c(Cl)c1)C(=O)NC(C)(C#N)C(C)C (stereo unspecified) | – | · | · | · | · | ·
Cc1ccc(-c2nc3ccccc3[nH]2)s1 | – | – | – | – | 35 | –
Cc1nc(CN2CCN(CCOc3ccc(Cl)cc3)CC2)no1 | -32.0 | · | · | · | · | ·
CC(C)OC(=O)CC(=O)c1sc2nc3c(cc2c1N)CN(C)CC3 | – | – | – | – | 37.9 | –
COc1ccc(N2CCN(C(=O)c3c(Cl)cnn3C)CC2)cc1 | – | – | – | – | – | -58
O=C(c1cc(C2CC2)nn1-c1ccccc1)N1CCN(c2ccccc2O)CC1 | – | · | · | · | · | ·
COc1cc(SC)ccc1C(=O)OCC(=O)NC(=O)NCc1ccco1 | – | · | · | · | · | ·
CCc1ccc(S(=O)(=O)c2cn(CC(=O)Nc3ccccc3C)c3ccc(F)cc3c2=O)cc1 | – | · | · | · | · | ·
CCOC(=O)COc1ccc2c(C)c(CC(=O)OC)c(=O)oc2c1 | – | · | · | · | · | ·
COC(=O)c1ccc(C(=O)OC)c(NC(=O)COC(=O)c2ccc(OC)c(OC)c2OC)c1 | – | – | – | – | – | -86.3
Cc1ccc(C)c(Nc2nc(-c3cccnc3)cs2)c1 | – | – | – | – | – | -39
Cc1nn(-c2ccc(N3CCCCC3)nn2)c(C)c1CCC(=O)NCCc1ccco1 | – | · | · | · | · | ·
Nc1ccc(/C=C/C(=O)c2ccco2)cc1 | – | – | – | 72 | – | –
Cc1c(NS(=O)(=O)c2ccc(C(=O)NCc3ccc(F)cc3)cc2)c(=O)n(-c2ccccc2)n1C | – | – | – | – | – | -36
Cc1ccccc1C(=O)NC(C)c1nc(-c2ccccc2Cl)no1 (stereo unspecified) | – | · | · | · | · | ·
CN(C)S(=O)(=O)N(CC(=O)NC1CCCC1)c1ccccc1 | – | · | · | · | · | ·
O=C(Nc1sc2c(c1C(=O)O)CCCCC2)c1cccs1 | -42 | – | – | – | – | –
SMILES | LDHA inh | D1 PAM | TRHR agonist | D1 agonist | TRHR enhancer | D1 antag
CCCCN(C)S(=O)(=O)N(C)Cc1ccc2c(c1)OCCO2 | – | · | · | · | · | ·
Cc1ccccc1CN1c2ccccc2-c2nc(SCC(=O)c3ccccc3)ncc2S1(=O)=O | – | – | – | – | – | -38
Cc1cc(C)c2c(=O)n(CC(=O)Nc3ccc(Br)c(C)c3)sc2n1 | – | – | – | – | – | -49
Cc1ccc(-c2csc(Nc3ccc(C(=O)O)c(O)c3)n2)cc1 | – | · | · | · | · | ·
O=C(c1cc(C2CC2)nn1-c1ccccc1)N1CCN(c2ccc(O)cc2)CC1 | – | – | – | – | 30.0 | –
CC(C)(C)OC(=O)NCCCCCc1nnc(SCC(N)=O)o1 | – | – | – | – | – | -39
FC(F)(F)C(F)(F)C(F)(F)c1nnc2ccc(N3CCOCC3)nn12 | – | – | – | – | – | -73
CC(Cc1ccccc1)NC(=O)C1(c2ccccc2)CCCC1 (stereo unspecified) | – | · | · | · | · | ·
Cc1ccccc1NS(=O)(=O)c1ccc(C(=O)N2CCC2)cc1 | – | – | – | – | – | -63
Cc1ccc(S(=O)(=O)NCC(=O)N(CC(=O)NCc2ccco2)Cc2ccccc2)cc1 | – | – | – | – | – | –
COc1ccc(CCCc2nnc(SCC(=O)Nc3ccc(F)cc3)o2)cc1C | – | – | – | – | – | -50.0
CNc1c(NC(=O)C2CC(=O)N(c3ccccc3)C2)c(=O)oc2ccccc12 (stereo unspecified) | – | · | · | · | · | ·
Cc1ccc2c(c1)C(=O)CC1(CCC(C(C)(C)C)CC1)O2 (stereo unspecified) | – | – | – | – | – | -31.0
N#Cc1ccc(N2CCC(C(=O)Nc3nccs3)CC2)nc1 | – | · | · | · | · | ·
CCCc1cc(=O)[nH]c(-n2nc(C)cc2NC(=O)c2ccc(S(=O)(=O)N(CC)CC)cc2)n1 | – | · | · | · | · | ·
Cc1oc(-c2nc(C#N)c(N(C)CCC#N)o2)cc1S(=O)(=O)N(C)C | – | · | · | · | · | ·
CSc1nc(C)c(CCC(=O)NC(C)c2ccc(F)cc2)c(C)n1 (stereo unspecified) | – | · | · | · | · | ·
Nn1c(SCC(=O)Nc2ccc(F)c(F)c2)nnc1C1CCCCC1 | – | – | – | – | – | -53
CC(=O)OCC1O[C@@H](O[C@@H]2C[C@H]3C(C)(C)[C@H](OC(C)=O)CC[C@]3(C)[C@H]3CC[C@]45C[C@]4(CC[C@H]5[C@@H](C)C[C@@H](O)[C@H](O)C(C)(C)O)[C@@]32C)[C@H](O)[C@@H](O)[C@@H]1O (stereo partly specified) | · | – | – | 334 | – | –
N#CCCn1c(=O)n(CCC#N)c2ccccc21 | – | – | – | – | – | -38
O=C1NC(=O)C(CC(=O)N(Cc2ccco2)C2(C(=O)NC3CCCC3)CCCCC2)N1 (stereo unspecified) | – | – | – | – | 33 | –
CCCOc1ccc(CNC(=O)C2CCN(C(=O)N3CCOc4ccccc43)CC2)cc1 | – | – | – | – | – | -32
CC1CN(CC(=O)N2CCc3[nH]c4ccccc4c3C2)CC(C)O1 (stereo unspecified) | – | – | – | – | – | -44.2
Cn1cc([N+](=O)[O-])c(C(=O)Nc2nc(-c3ccc(Cl)cc3)cs2)n1 | – | – | – | – | – | -48
COc1cccc(C2OCC(C)(C)n3c(-c4ccccc4)c4c(=O)n(C)c(=O)n(C)c4c32)c1O (stereo unspecified) | – | · | · | · | · | ·
